Test system: Plasmodium falciparum
Experiment: GSK_TCMDC: Inhibition of Plasmodium falciparum Dd2 in whole red blood cells, using parasite LDH activity as an index of growth. Test compounds present at 2uM
Format: functional

SMILES | Inhibition
CC(C)(C)c1cc(C(=O)N2CCN(c3ccc(C(F)(F)F)cn3)CC2)n(Cc2ccc(F)cc2)n1 | 26%
O=C(Nc1cccc([N+](=O)[O-])c1)Nc1ccc(Cl)c(C(F)(F)F)c1 | 87%
Cc1cccc2nc(-c3ccc(-c4cccc(NC(=O)Nc5ccsc5)c4)cc3)[nH]c12 | 24%
COc1ccc(-c2cccc(NC(=O)c3cccc(C#N)c3)c2)cc1CN1CCC(O)CC1.O=C(O)C(F)(F)F | 13%
Fc1ccc(OC2CN(c3nccc(NCc4ccccc4Cl)n3)C2)cc1 | 99%
Cc1cccc2nc(-c3cccc(-c4cccc(CN5CCN(c6ccc(C#N)cn6)CC5)c4)c3)[nH]c12.O=C(O)C(F)(F)F | 34%
O=C(NCCCCN1CCC(c2ccc3ccccc3c2O)CC1)c1ccc(NC(=O)c2ccc(Cl)cc2)cc1 | 89%
Cc1cc(N(C)C)nc(Nc2ccc(NC(=O)COc3ccccc3)cc2)n1 | 67%
CNc1ccc(CNCc2ccc(-c3ccc(-c4nc5cccc(C)c5[nH]4)cc3)cc2)cc1.O=C(O)C(F)(F)F | 92%
COc1ccc2nccc([C@@H](O)CN3CCC(NS(=O)(=O)c4cc5c(cc4Cl)SCC(=O)N5)CC3)c2c1.O=C(O)C(=O)O | 0%
Cc1nc2ccccc2c(=O)n1NCc1ccc(Cl)c(Cl)c1 | 92%
COc1ccccc1Nc1nc(C)cc(NCc2ccc(-c3c(C)noc3C)cc2)n1 | 13%
COC(=O)c1ccc2[nH]cc(C3CCN(CCC4CCN(C(=O)/C=C/c5ccc(Cl)c(Cl)c5)CC4)CC3)c2c1 | 59%
COc1ccc2ncc(OC)c(CCN3CC[C@@H](NCc4ccc5c(n4)NC(=O)CS5)[C@H](O)C3)c2n1 | 99%
Cc1nc(-c2cccc(C(=O)Nc3cnc4ccccc4c3)c2)no1.O=C(O)C(F)(F)F | 12%
CCN(CCCN1CCCCC1)c1cc(C)nc(Nc2ccc(Cl)cc2)n1.Cl | 82%
CC(CCc1ccccc1)NCC(O)c1ccc2c3c(cccc13)C(=O)N2C.Cl (stereo not given) | 57%
O=c1cc(NCCCNCc2cc(Cl)cc(Cl)c2OCc2ccc(Cl)cc2)[nH]c2ccccc12 | 53%
Fc1ccc(NC(=S)NCCc2ccccc2)cc1 | 0%
Cl.Nc1ncc(Cc2cc(Cl)c(N)c3ncccc23)c(N)n1 | 95%

SMILES | Inhibition
NC1CCCN(Cc2ccc(-c3ccc(-c4nc5ccccc5[nH]4)s3)cc2)C1.O=C(O)C(F)(F)F (stereo not given) | 99%
O=C(Nc1ccccc1Cl)N(Cc1cc(Cl)cc(Cl)c1)CC(O)COc1ccc(Cl)c(F)c1 (stereo not given) | 17%
Cl.N=C(N)Nc1nc(-c2ccc(NC(=N)N3CCC[C@H]3CN3CCCC3)cc2)cs1 | 66%
CCCCCn1c(Sc2ccc(C#N)c([N+](=O)[O-])c2)nnc1-c1ccc(Cl)cc1 | 29%
Cc1[nH]c(C)c(-c2ccc(-c3ccc(F)cc3)nc2)c(=O)c1Br | 96%
Cc1ccccc1C(=O)Nc1cccc(-c2nc3ncccn3c2C)c1 | 94%
Cc1cccc2nc(-c3cccc(-c4ccc(NC(=O)C5CCCO5)cc4)c3)[nH]c12 (stereo not given) | 13%
COc1ccc(O)c(C(=O)c2cnc3c(c2)c(-c2ccc(F)cc2)c(C#N)c(=O)n3C)c1 | 14%
COc1ccc2[nH]ccc(=NN=Cc3ccccc3)c2c1 | 99%
CCOC(=O)c1c(C)n(-c2ccccc2)c2ccc(OC(=O)COc3ccc(Cl)cc3Cl)cc12 | 87%
COc1ccc(CCN(C)CCCN2CCC(NC(=O)c3cccc4c(=O)c5ccccc5sc34)CC2)cc1OC.O=C(O)C(=O)O | 79%
Cc1ccc(O)c(CN2CCCC(COC(c3ccc(F)cc3)c3ccc(F)cc3)C2)c1 (stereo not given) | 98%
CC(C)CCN1CCC(Oc2ccc(NC(=O)c3cccs3)cc2Cl)CC1.O=C(O)C(F)(F)F | 96%
Cc1cc(O)c2c3c1C(=O)C=C1C3c3c(c(O)cc(O)c3C(=O)C1(C)C)C2=O (stereo not given) | 46%
Cc1cc(NC(=O)Nc2ccc3ccn(C)c3c2)c2ccccc2n1 | 69%
O=C(Nc1ccc2c(c1)CCCN2S(=O)(=O)c1cccs1)c1cc([N+](=O)[O-])ccc1Cl | 95%
COc1cccc(C(=O)Nc2ccc(Nc3nc(C)cc(N4CCCCC4)n3)cc2)c1OC | 27%
Cc1ccc(CN(Cc2ccc(C(=O)N(C)C)cc2)Cc2ccc3c(c2)OCCO3)cc1C | 87%
COc1cccc(-c2ccc3c(-c4cccc(S(C)(=O)=O)c4)cnc(N)c3c2)c1 | 21%
Clc1cccc(C23N/C(=N\c4nc5ccccc5[nH]4)NC2(c2ccccc2)N/C(=N\c2nc4ccccc4[nH]2)N3)c1 (stereo not given) | 88%
